Laboratory results reported in PubChem BioAssay.
A number with no mark means an inactive call. This is one part of the list. Calls of active or inactive are those of the source.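 Rule for the calls, unless noted: active = mean inhibition across replicates above the hit cutoff set by the earlier primary screen (cut at about 15% in these data); inactive = the rest.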

Assays:
[1] = biological target: Protein-arginine deiminase type-4 (Homo sapiens) (UniProt Q9UM07); experiment: protein arginine deiminase 4 blockade, retest – biochemical, fluorescence polarization, confirmation (AID 488796); details: recombinant PAD4, RCA probe fluorescence polarization; at 6.36 µM; stronger effect = higher value;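 note: inhibitors block active-site labeling by the probe so polarization falls; 0% = PAD4 with probe and DMSO and 100% = probe without PAD4 enzyme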
[2] = biological target: (Lyso)-N-acylphosphatidylethanolamine lipase (Mus musculus) (UniProt Q8VD66); experiment: mouse ABHD4 hydrolase blockers, triplicate – biochemical, fluorescence polarization, confirmation (AID 720658;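 active = mean inhibition across replicates above the hit cutoff set in the primary screen, cut at about 30% in these data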;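 note: 0% = wild-type ABHD4 with DMSO and 100% = catalytically dead S159A mutant with DMSO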); details: purified mABHD4, FP-Rh probe fluorescence polarization; at 8.92 µM; stronger effect = higher value
[3] = biological target: Serine protease HTRA1 (Homo sapiens) (UniProt Q92743); experiment: confirming inhibition of human HTRA1 – biochemical, fluorescence polarization, confirmation (AID 540248;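 active = mean inhibition over three repeats above a set limit taken from the earlier primary screen, cut at about 37% in these data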;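 note: 0% = HTRA1 with DMSO and 100% = wells lacking HTRA1; inhibitors block probe binding so polarization drops and inhibition rises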); details: recombinant HTRA1, FP-rhodamine activity-based probe, at 5.96 µM, stronger effect = higher value
[4] = BSA probe fluorescence interference – biochemical, TAMRA-labeled BSA, counter-screen for TCR-CD3 interaction inhibitor project (AID 652035; in the data active = inhibition above about 23%;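 note: 0% = buffer low control and 100% = reference high control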); details: TAMRA-labeled BSA probe fluorescence counterscreen; at 9.4 µM; stronger effect = higher value
[5] = tested on: T-cell receptor (TCR)-CD3 interaction, human; experiment: blockers of TCR binding to CD3 – biochemical, fluorescence, TAMRA-labeled TCR probe, confirmation (AID 652036; in the data active = inhibition above about 19%); details: TAMRA-labeled TCR probe fluorescence binding assay; at 9.4 µM; stronger effect = higher value
[6] = biological target: Platelet-activating factor acetylhydrolase (Homo sapiens) (UniProt Q13093); experiment: inhibition of plasma PAF acetylhydrolase – biochemical, fluorescence polarization, human, confirmation (AID 463230;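 active = mean inhibition of the triplicate above the hit cutoff set for the earlier primary screen, cut at about 25% in these data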;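 note: 0% = enzyme with DMSO and 100% = wells lacking pPAFAH enzyme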); details: recombinant pPAFAH, FP-Rh probe fluorescence polarization; at 3.39 µM; stronger effect = higher value
[7] = biological target: Receptor-interacting serine/threonine-protein kinase 2 (Homo sapiens) (UniProt O43353); experiment: inhibitors of RIPK2 association with NOD2 – fluorescence, CHO cells, BLA complementation, triplicate, confirmation (AID 624370;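 active = mean inhibition across replicates above a set limit taken from the earlier primary screen, cut at about 21% in these data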;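 note: 0% = DMSO-only wells and the high end = clavulanate BLA-blocked wells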); details: CCF4 FRET, at 4.98 µM, stronger effect = higher value
[8] = BLA reporter readout interference – cell-based, CHO-K1 CMV-bla, CCF4 FRET, fluorescence, artefact control for NOD2-RIPK2 interaction inhibitor project, confirmation (AID 624371;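 active = mean inhibition above the low-control mean inhibition plus three low-control SD, cut at about 11% in these data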;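 note: 0% = DMSO only wells and 100% = clavulanate high control wells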); details: CCF4 FRET ratio, counterscreen, at 4.98 µM, stronger effect = higher value
[9] = tested on: transactivating tegument protein VP16 (Human herpesvirus 1); experiment: compounds suppressing VP16-driven luciferase signal – cell-based, luminescence, single concentration, counter-screen for SRC2 inhibitor project (AID 652007; in the data active = inhibition above about 36%); details: cell-based VP16 transactivation luciferase reporter, at 8.9 µM, stronger effect = higher value
[10] = biological target: Nuclear receptor coactivator 2 (Homo sapiens) (UniProt Q15596); experiment: inhibition of GAL4-SRC2 driven luciferase expression – cell-based, luminescence, HEK293, triplicate, confirmation (AID 652008;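 active = mean inhibition above 46.5%, the solvent-only control mean plus 3 SD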;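 note: 0% = DMSO-treated cells and 100% = Gossypol at 36 µM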); details: HEK293 GAL4-SRC2 luciferase reporter, at 8.9 µM, stronger effect = higher value
[11] = StAR promoter reporter inhibitors, counter-screen for LRH-1 inverse agonist project, cell-based, luminescence, high throughput (AID 651611; in the data active = inhibition above about 28%); details: StAR promoter luciferase reporter counterscreen, at 3.6 µM, stronger effect = higher value
[12] = biological target: Nuclear receptor subfamily 5 group A member 2 (Homo sapiens) (UniProt O00482); experiment: NR5A2 activity suppression in reporter cells – cell-based, luminescence, confirmation (AID 651613; in the data active = inhibition above about 42%;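 note: HEK293T cells co-transfected with LRH-1 and StAR promoter luciferase reporter; 0% = vehicle wells and 100% = parental cells lacking receptor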); details: cell-based LRH-1 luciferase reporter, inverse agonism; at 3.6 µM; stronger effect = higher value
[13] = biological target: Steroidogenic factor 1 (Homo sapiens) (UniProt Q13285); experiment: inverse agonism at SF1 nuclear receptor – cell-based, luminescence, high throughput, counter-screen for LRH-1 inverse agonist project (AID 651614; in the data active = inhibition above about 44%;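 note: cells cotransfected with StAR promoter reporter and SF1 expression vector; 0% = vehicle on cells with receptor and 100% = vehicle on cells lacking receptor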); details: cell-based SF1 luciferase reporter, at 3.6 µM, stronger effect = higher value
[14] = compounds suppressing VP16-driven luciferase signal – cell-based, luminescence, high throughput, counter-screen for LRH-1 inverse agonist project (AID 651615; in the data active = inhibition above about 33%); details: Gal4-VP16 luciferase reporter cells, at 3.6 µM, stronger effect = higher value

Platelet-activating factor acetylhydrolase (Homo sapiens), sequence (Q13093 whole entry, looked up): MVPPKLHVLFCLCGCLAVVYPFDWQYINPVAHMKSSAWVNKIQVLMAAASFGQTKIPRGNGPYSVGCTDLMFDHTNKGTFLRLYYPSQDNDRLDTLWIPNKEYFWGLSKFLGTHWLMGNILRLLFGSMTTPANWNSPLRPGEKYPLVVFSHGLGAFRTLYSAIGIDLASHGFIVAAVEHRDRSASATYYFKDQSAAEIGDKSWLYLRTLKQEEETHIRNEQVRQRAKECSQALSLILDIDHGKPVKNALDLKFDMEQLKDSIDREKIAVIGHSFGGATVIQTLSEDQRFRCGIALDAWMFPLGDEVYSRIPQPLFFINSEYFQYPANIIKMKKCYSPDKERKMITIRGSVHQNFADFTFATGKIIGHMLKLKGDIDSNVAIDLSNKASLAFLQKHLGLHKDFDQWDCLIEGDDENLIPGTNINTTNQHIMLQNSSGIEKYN
(Lyso)-N-acylphosphatidylethanolamine lipase (Mus musculus), sequence (Q8VD66 whole entry, looked up): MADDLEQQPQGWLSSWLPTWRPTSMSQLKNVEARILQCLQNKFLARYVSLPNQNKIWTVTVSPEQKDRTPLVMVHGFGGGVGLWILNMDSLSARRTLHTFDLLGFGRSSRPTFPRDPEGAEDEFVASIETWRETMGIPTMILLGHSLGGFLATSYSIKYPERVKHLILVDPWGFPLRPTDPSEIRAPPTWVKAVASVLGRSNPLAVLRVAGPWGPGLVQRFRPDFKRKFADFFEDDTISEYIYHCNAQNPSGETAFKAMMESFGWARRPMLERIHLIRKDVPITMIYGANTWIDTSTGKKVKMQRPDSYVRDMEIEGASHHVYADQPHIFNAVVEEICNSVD
Protein-arginine deiminase type-4 (Homo sapiens), sequence (Q9UM07 whole entry, looked up): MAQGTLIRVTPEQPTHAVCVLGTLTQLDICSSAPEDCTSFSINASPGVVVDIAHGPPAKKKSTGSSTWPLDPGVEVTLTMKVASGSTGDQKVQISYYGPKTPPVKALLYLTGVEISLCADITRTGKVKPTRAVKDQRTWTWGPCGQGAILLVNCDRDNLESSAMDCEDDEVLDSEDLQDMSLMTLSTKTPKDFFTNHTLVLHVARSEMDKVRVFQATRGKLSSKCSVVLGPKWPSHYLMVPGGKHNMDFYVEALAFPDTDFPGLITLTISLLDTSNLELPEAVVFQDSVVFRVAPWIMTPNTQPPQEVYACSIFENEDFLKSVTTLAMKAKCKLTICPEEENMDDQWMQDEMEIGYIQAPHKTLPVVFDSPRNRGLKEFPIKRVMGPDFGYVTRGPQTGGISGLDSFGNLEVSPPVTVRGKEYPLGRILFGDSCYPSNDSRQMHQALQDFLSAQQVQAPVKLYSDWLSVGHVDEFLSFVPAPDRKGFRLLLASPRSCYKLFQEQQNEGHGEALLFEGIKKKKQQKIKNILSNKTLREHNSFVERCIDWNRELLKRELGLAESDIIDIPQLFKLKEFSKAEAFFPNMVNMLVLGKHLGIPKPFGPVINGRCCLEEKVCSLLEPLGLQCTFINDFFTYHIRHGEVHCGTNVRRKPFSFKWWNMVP
Nuclear receptor subfamily 5 group A member 2 (Homo sapiens), sequence (O00482 whole entry, looked up): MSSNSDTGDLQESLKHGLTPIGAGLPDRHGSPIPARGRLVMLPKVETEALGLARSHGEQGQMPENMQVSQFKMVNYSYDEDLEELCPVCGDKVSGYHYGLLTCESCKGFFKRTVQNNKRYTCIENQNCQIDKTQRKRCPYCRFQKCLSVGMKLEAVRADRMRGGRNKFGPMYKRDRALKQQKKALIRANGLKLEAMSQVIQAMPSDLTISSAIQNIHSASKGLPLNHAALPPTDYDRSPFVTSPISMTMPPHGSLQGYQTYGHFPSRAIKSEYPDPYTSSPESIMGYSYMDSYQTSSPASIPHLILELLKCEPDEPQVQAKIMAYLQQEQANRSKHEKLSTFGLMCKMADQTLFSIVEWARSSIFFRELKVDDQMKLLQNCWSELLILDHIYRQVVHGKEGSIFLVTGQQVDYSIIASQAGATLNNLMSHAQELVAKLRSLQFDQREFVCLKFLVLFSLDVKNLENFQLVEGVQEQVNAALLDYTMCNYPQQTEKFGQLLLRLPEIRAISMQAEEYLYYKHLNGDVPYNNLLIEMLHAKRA
Receptor-interacting serine/threonine-protein kinase 2 (Homo sapiens), sequence (O43353 whole entry, looked up): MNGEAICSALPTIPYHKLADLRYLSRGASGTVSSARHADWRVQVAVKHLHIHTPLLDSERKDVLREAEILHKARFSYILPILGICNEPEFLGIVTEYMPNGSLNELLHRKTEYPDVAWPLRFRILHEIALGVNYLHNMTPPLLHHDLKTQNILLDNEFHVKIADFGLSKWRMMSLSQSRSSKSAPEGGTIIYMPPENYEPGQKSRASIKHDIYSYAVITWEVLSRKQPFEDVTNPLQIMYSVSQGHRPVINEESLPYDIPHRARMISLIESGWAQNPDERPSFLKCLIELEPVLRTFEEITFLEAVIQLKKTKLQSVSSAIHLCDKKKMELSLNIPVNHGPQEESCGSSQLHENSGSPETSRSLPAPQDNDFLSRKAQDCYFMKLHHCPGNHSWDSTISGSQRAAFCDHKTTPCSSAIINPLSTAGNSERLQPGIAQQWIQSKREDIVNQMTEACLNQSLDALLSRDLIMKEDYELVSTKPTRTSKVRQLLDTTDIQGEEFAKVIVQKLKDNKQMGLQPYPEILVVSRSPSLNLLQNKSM
Steroidogenic factor 1 (Homo sapiens), sequence (Q13285 whole entry, looked up, the tested form may be a part): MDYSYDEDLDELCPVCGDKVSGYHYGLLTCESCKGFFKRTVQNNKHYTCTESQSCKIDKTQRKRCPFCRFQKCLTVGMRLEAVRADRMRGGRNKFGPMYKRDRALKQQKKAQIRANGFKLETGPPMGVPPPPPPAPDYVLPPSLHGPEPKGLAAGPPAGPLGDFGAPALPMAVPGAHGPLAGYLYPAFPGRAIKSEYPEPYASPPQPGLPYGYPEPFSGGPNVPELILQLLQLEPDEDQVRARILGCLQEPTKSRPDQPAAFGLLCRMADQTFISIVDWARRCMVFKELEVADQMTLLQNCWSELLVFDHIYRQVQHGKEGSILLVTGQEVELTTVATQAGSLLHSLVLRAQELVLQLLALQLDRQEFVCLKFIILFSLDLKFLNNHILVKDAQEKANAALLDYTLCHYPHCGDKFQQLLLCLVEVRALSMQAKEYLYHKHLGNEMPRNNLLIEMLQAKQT
Nuclear receptor coactivator 2 (Homo sapiens), sequence (Q15596 whole entry, looked up, the tested form may be a part): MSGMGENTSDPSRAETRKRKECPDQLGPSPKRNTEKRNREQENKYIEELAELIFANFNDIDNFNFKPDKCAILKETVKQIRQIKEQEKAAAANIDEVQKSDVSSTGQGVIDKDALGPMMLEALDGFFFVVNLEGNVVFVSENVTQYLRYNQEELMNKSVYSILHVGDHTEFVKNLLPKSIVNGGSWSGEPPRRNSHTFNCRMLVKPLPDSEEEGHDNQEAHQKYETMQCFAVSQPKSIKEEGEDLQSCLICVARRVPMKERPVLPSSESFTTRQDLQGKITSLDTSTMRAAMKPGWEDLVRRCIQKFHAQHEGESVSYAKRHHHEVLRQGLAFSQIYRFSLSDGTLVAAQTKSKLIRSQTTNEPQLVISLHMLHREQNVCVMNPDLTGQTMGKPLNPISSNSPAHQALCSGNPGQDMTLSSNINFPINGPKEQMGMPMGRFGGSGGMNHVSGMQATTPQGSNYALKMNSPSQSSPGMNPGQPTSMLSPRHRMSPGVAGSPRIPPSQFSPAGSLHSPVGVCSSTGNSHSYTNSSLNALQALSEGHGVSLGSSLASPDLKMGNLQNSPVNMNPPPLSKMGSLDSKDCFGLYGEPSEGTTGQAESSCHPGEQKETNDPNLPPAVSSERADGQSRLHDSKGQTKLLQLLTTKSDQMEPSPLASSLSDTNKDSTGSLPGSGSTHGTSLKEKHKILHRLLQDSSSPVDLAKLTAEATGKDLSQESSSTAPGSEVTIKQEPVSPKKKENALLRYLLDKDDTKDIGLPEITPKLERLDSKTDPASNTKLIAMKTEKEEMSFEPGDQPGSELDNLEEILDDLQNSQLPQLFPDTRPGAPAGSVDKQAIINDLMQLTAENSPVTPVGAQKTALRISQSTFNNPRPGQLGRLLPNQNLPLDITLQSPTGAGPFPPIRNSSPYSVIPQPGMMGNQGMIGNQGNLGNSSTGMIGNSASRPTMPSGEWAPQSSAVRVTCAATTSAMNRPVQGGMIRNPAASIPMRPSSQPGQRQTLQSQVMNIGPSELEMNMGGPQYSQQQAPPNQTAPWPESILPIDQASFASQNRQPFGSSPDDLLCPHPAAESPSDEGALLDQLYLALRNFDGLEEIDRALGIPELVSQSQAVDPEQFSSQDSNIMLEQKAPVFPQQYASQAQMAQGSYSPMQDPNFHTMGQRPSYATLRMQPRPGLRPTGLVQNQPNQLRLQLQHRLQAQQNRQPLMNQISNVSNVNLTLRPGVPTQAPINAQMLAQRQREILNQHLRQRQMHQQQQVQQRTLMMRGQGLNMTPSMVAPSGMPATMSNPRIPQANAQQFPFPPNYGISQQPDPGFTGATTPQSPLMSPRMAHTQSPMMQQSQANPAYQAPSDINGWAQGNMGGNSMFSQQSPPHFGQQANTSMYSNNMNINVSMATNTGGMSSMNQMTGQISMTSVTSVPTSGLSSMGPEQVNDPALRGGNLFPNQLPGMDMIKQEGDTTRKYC

CC(=O)N(c1ccc2oc(=O)sc2c1)S(=O)(=O)c1ccc(C)cc1
inhibition [1]: 10.9%

CCc1ccccc1NC(=S)Nc1cc(OC)c(NC(=O)C(C)C)cc1OC
inhibition [1]: 1.96% | inhibition [2]: -9.17%

CC(C)(C)NC(=O)NC(=O)COC(=O)CCC1CCCCC1
inhibition [1]: 2.14%

CCc1nnc(SCc2cccc(F)c2)nc1CC
inhibition [1]: -0.68%

CCCCNC(=O)Nc1c(C)cc(SC#N)cc1C
inhibition [1]: 35.6% (active)

CNC(=S)NNC(=O)c1oc2nc(-c3ccccc3)cc(-c3ccco3)c2c1N
inhibition [1]: 2% | inhibition [3]: 11.5% | inhibition [4]: -11.2% | inhibition [5]: 30.5% (active) | inhibition [2]: 17.5%

CCCCNC(=O)C1(c2ccc(OC)cc2)CCOCC1
inhibition [1]: 8.6%

COc1cccc2c(C)c(C(=O)O)[nH]c12
inhibition [6]: 33% (active) | inhibition [2]: 34.5% (active)

CC(C)C(NC(=O)c1ccc(Cl)cc1)C(=O)O (centres undefined)
inhibition [1]: -6.12%

Cc1nn(C)cc1N1C(=O)c2cccc3c(N)ccc(c23)C1=O
inhibition [1]: 36.2% (active) | inhibition [7]: 24% (active) | inhibition [8]: 26.6% (active) | inhibition [4]: 52.9% (active) | inhibition [5]: 33.9% (active) | inhibition [2]: 40.4% (active)

CCOc1[nH]n(-c2ccc(Cl)cc2)c(=O)c1C=Nc1ccc(O)cc1
inhibition [1]: 6.04% | inhibition [2]: -0.05%

CC(C)n1cnc2c(NCc3ccccc3)cc(OCC3CCN(C)CC3)cc21
inhibition [1]: -10.7%

Cc1cc(/C=N/Nc2ccc([N+](=O)[O-])cn2)c(C)n1-c1cccc(C(=O)O)c1
inhibition [6]: 11.7% | inhibition [3]: 30.7% | inhibition [2]: 74.5% (active)

COc1ccc(C2NC(=S)NC3=C2CCc2ccccc23)cc1OC (centres undefined)
inhibition [1]: 22.5% (active)

CCC(C)Cn1c(O)cc2nn(-c3nc4ccccc4s3)c(=O)c-2c1C (centres undefined)
inhibition [6]: 20.9% | inhibition [3]: 59.6% (active) | inhibition [9]: 86.8% (active) | inhibition [10]: 94.8% (active) | inhibition [2]: 54.4% (active)

O=C(NCC1CCCO1)c1cc2c([nH]c3ccccc32)c(-c2ccc(F)cc2)n1 (centres undefined)
inhibition [1]: 64.8% (active) | inhibition [11]: 50.5% (active) | inhibition [12]: 41.6% (active) | inhibition [13]: 50.1% (active) | inhibition [14]: 27.2%

c1ccc2c(C[n+]3csc4ccccc43)cccc2c1
inhibition [1]: 61.3% (active)
